# This is part of a sample that, as a whole, favours compounds with a hit. Of some 83,000 tested, about 20% had one in any assay.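 Cells were grown in 96-well plates and exposed to the test compound at a single concentration for 48 hours; results are reported as percent growth, with values below 10 considered active.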 Unmarked numbers belong to inactive results. The source made the active and inactive calls.
# What was measured:
# Assay in all cases: NCI-60 one-dose screen, 48 h (100 = growth as untreated, 0 = no growth, -100 = all killed)
# Conditions in all cases: 10 µM unless noted
# [1] = system: HCT-15 colon
# [2] = system: HT29 colon
# [3] = system: SNB-75 CNS
# [4] = system: SNB-19 CNS
# [5] = system: U251 CNS
# [6] = system: PC-3 prostate
# [7] = system: SK-MEL-5 melanoma
# [8] = system: UACC-62 melanoma
# [9] = system: LOX IMVI melanoma
# [10] = system: SK-MEL-28 melanoma
# [11] = system: SK-MEL-2 melanoma
# [12] = system: EKVX NSCLC
# [13] = system: SN12C renal
# [14] = system: TK-10 renal
# [15] = system: ACHN renal
# [16] = system: CAKI-1 renal
# [17] = system: A498 renal
# [18] = system: UO-31 renal
# [19] = system: CCRF-CEM leukemia
# [20] = system: MOLT-4 leukemia
SMILES,growth [1],growth [2],growth [3],growth [4],growth [5],growth [6],growth [7],growth [8],growth [9],growth [10],growth [11],growth [12],growth [13],growth [14],growth [15],growth [16],growth [17],growth [18],growth [19],growth [20]
O=C(Nc1cccc(C2=NCCN2)c1)c1ccc(N=Nc2ccc(C(=O)Nc3cccc(C4=NCCN4)c3)cc2)cc1,82.2%,71.8%,48.7%,53.2%,16.5%,63.4%,80.4%,68.4%,75.8%,59.3%,56.6%,62.6%,49.9%,40.2%,52.4%,90.7%,66.3%,,,
COc1ccc(CNc2c3ccccc3nc3ccccc23)cc1F,11%,12.2%,42.5%,28%,26.9%,30.4%,36.5%,42.4%,1.25% (active),46.7%,45.1%,26.1%,25.9%,36.1%,,21.3%,-6.26% (active),13.5%,29.6%,8.92% (active)
C#C[C@]1(O)CC[C@H]2[C@@H]3CC=C4c5sc(-c6cccc(Br)c6)nc5CC[C@]4(C)[C@H]3CC[C@@]21C,61.7%,83.1%,59%,84.6%,70.9%,57.2%,99.9%,89.9%,71.6%,54.7%,98.2%,80.1%,96.3%,97.7%,,35%,,62.6%,61.4%,58%
c1ccc(-c2ccc(-c3ccccc3)[nH]2)cc1,94.8%,101%,87.9%,104%,105%,99.8%,99%,87.2%,103%,107%,98.7%,75.6%,95.5%,138%,,83.6%,63.7%,87%,90.9%,80.3%
CN(C)c1nc(-c2cccs2)n2nc(-c3ccco3)cc2n1,79.4%,93.4%,86.5%,102%,93.6%,91.2%,94.1%,89.7%,77.6%,117%,92.9%,80.1%,92%,103%,96.9%,85.5%,,57.9%,93.9%,97%
CCCCCCCOc1cccc(/C=C2\N=C3SCCCN3C2=O)c1,87.5%,88.9%,91.2%,92.8%,91.1%,85.3%,90.1%,79.6%,96.2%,100%,95.5%,92.7%,94.1%,96.2%,,94.4%,94.6%,78.7%,111%,100%
COc1ccc(-c2cc(C(=O)Nc3ccc(C)cc3)nc3[nH]c(=O)sc23)cc1,63.8%,81.4%,102%,57.7%,56.2%,73.8%,37.2%,31.3%,77.7%,70%,29.2%,73.3%,58.2%,61.1%,,60.6%,,58.3%,71.1%,
O=C(/C=C/c1ccccc1)c1c[nH]c2ccccc2c1=O,4.67% (active),8.44% (active),-15.6% (active),16.3%,11.6%,26.7%,43.4%,29.2%,-32.6% (active),66.4%,95.5%,36.3%,8.29% (active),22.5%,,4.66% (active),-6.19% (active),4.93% (active),-12.2% (active),9.81% (active)
NC(N)=NC1CCCCC1,103%,97.1%,107%,104%,89.9%,89.8%,107%,99.6%,91.6%,109%,101%,93%,103%,84.1%,,93.9%,98.1%,84.7%,90.3%,92.5%
COc1ccc(C(=O)O)cc1.[Ag],102%,103%,110%,106%,103%,77.1%,46.5%,108%,88.7%,110%,94.6%,108%,103%,106%,,87.2%,96.5%,91.2%,25.4%,-52.5% (active)
COc1cc(CN2CCC(N3CCCC3=O)c3ccccc32)cc(OC)c1OC (stereo not drawn),108%,80.5%,84.1%,83.6%,85.5%,66%,40.5%,64.4%,76.3%,98.2%,89.8%,66.1%,79.7%,86.3%,,70.7%,63.6%,56%,,72.4%
CCSc1cnnc2ccccc12,105%,106%,89.3%,106%,102%,104%,107%,102%,103%,107%,115%,98.9%,103%,116%,95.1%,95.3%,,94.3%,97.2%,89.7%
CCNCCCn1c2c(c3ccc(Cl)cc3c1=O)C(=O)c1cc(OC)cnc1-2,-58.2% (active),-76.3% (active),19.4%,28.8%,-93.8% (active),40%,18.3%,14.4%,-71.1% (active),70.5%,77.1%,53.4%,27.6%,39.9%,8.64% (active),39.9%,,10.3%,-37.3% (active),-34% (active)
c1ccc(-c2nnn(-c3ccccc3)n2)cc1,114%,104%,90.4%,101%,99.1%,103%,104%,94.1%,116%,110%,94.7%,93.2%,103%,147%,105%,92.9%,119%,,95.2%,91.2%
O=C1Nc2ccc(Br)cc2/C1=N/c1nc(-c2ccccc2)cs1,94.9%,91.7%,79%,96.2%,92.9%,62.3%,77.5%,80.5%,92%,95%,88%,66.8%,96%,109%,,70.7%,78.9%,63.9%,101%,59.2%
Clc1ccc(-c2cnc3c(-c4ccnc(N5CCNCC5)c4)cnn3c2)cc1,-22.9% (active),-7.81% (active),-68.6% (active),3.09% (active),-58.1% (active),15.2%,73.8%,-66.8% (active),-80.9% (active),-82.8% (active),-57.4% (active),80.8%,10.9%,1.85% (active),,-19.2% (active),92.2%,-42.6% (active),0.88% (active),-5.54% (active)
CS(=O)(=O)c1ccc(C(=O)N2N=C(c3ccccc3)CC2c2ccc3c(c2)OCO3)cc1 (stereo not drawn),85.7%,104%,88.2%,103%,91.4%,85.1%,101%,96.4%,95.5%,106%,89.8%,93.4%,94.4%,107%,,92.5%,86.2%,66.5%,105%,52.4%

SMILES,growth [1],growth [2],growth [3],growth [4],growth [5],growth [6],growth [7],growth [8],growth [9],growth [10],growth [11],growth [12],growth [13],growth [14],growth [15],growth [16],growth [17],growth [18],growth [19],growth [20]
CS(=O)(=O)c1ccc(C(=O)N/N=C/c2cccc3ccccc23)cc1,49.8%,49.5%,89.7%,79.8%,76.3%,78.8%,67.2%,61.6%,72.4%,89.4%,47.7%,87.4%,87.4%,85.1%,,67.2%,69.1%,78.5%,77.6%,46.8%
CCCNCCC(C)=O,111%,98.1%,107%,97.1%,68.8%,97.1%,115%,98%,94.5%,108%,118%,89.6%,102%,101%,106%,106%,,92.4%,107%,112%
S=C(Cc1ccccc1)N1CCN(c2ccccc2Cl)CC1,106%,100%,96.8%,116%,99.2%,86.6%,90.9%,86.2%,105%,119%,99.7%,94.5%,107%,116%,,85.2%,90.7%,82.4%,89.1%,82.1%
Oc1c(C(Nc2ccccc2Br)c2ccccc2)ccc2cccnc12 (stereo not drawn),26.5%,24%,60.4%,31.7%,12.9%,48.6%,2.41% (active),-26.3% (active),10.5%,39.2%,12.1%,23.4%,24.7%,30.3%,,13.2%,47.7%,16.8%,17.3%,4.89% (active)
C=CCOC(=O)C1=C(C)NC2=C(C(=O)CCC2)C1c1ccc(F)cc1 (stereo not drawn),105%,101%,80.3%,85.2%,97.8%,90.1%,98.8%,80.6%,97.1%,101%,101%,102%,92.1%,111%,,84.7%,99.3%,76.1%,98.1%,93.6%
CCN(CC)c1ccc(/C=N/N=C(N)N)cc1,41.2%,9.78% (active),40.2%,73.6%,46.9%,30.7%,40.2%,48.4%,55.5%,61.7%,49.1%,76.5%,67.3%,63.4%,,45.1%,43.9%,51.4%,36%,49.1%
COc1cccc(-c2nc3sccn3c2-c2ccnc(NCCN3CCCNS3(=O)=O)n2)c1,97.1%,45.2%,88.4%,127%,112%,94.4%,80.8%,9.99% (active),35%,44.1%,86.3%,110%,60.8%,115%,,44.6%,108%,70.7%,68.1%,87.5%
C=C1C(=O)O[C@H]2[C@H]1CC/C(COC(=O)NCc1[nH]nc3ccccc13)=C\CC[C@@]1(C)O[C@@H]21,5.35% (active),-32.6% (active),64.9%,67.8%,27.5%,28.8%,25.7%,16.5%,-17.2% (active),30.3%,30.9%,50.1%,35.4%,-4.85% (active),,16.6%,94.3%,71.5%,-6.22% (active),-12.7% (active)
COc1cc(C2CC(c3cccc(Nc4ccnc5cc(Cl)ccc45)c3)=NN2C=O)cc(OC)c1OC (stereo not drawn),27.6%,-54.3% (active),-26.9% (active),36.9%,21.5%,16.7%,4.37% (active),-35% (active),19.9%,7.27% (active),-18.1% (active),32%,19.7%,2.13% (active),,-31.1% (active),-16.4% (active),2.53% (active),2.72% (active),9.97% (active)
COc1cccc(NC(=O)OC(C)C)c1,96.3%,105%,96.7%,116%,94.9%,93.5%,109%,108%,102%,108%,136%,,98.6%,100%,101%,86.4%,92.7%,82.1%,3.14% (active),99%
CC(C)=CC[C@@H]1CC2(CC=C(C)C)C(=O)C(OC3(C(=O)c4ccccc4)C(=O)C4(CC=C(C)C)C[C@@H](CC=C(C)C)C(C)(C)C(CC=C(C)C)(C4=O)C3=O)(C(=O)c3ccccc3)C(=O)C(CC=C(C)C)(C2=O)C1(C)C (stereo partly drawn),5.15% (active),-16.1% (active),37.6%,11.6%,5.76% (active),-17.3% (active),-77.5% (active),-71.3% (active),1.63% (active),14.9%,-46.8% (active),2.26% (active),-17.9% (active),3.06% (active),4.64% (active),11.5%,-58% (active),,3.78% (active),-11.9% (active)
CCN(CC)CC(=O)Nc1c(C)cc(C(=O)NN)cc1C,103%,96.1%,84.9%,97.3%,97.5%,101%,102%,97.6%,94.3%,106%,117%,,98.3%,102%,107%,95.8%,99.7%,84.7%,114%,
N=C(N)c1ccc(-c2ccc(-c3ccco3)o2)cc1F,-40.6% (active),-2.59% (active),41.4%,67.2%,-16.8% (active),24.5%,-93.6% (active),-68.6% (active),-9.26% (active),-46.8% (active),-66.8% (active),,39.8%,7.98% (active),12.2%,23.1%,11.6%,-57.2% (active),,
COc1nccc2c(Sc3ccccc3)nc(N)nc12,100%,108%,84.5%,117%,110%,84.7%,99.2%,102%,107%,106%,101%,,105%,103%,108%,106%,76.2%,75.3%,97.7%,94.5%
NC(N)=N/N=C/c1ccc(Cl)cc1,70.5%,35.9%,81.1%,91.2%,88.8%,84.8%,74.5%,78.8%,86.3%,93.5%,95.9%,,94.9%,84.9%,91.8%,34%,68.2%,73.3%,71%,53.9%
COc1ccc2nc3cc(Cl)ccc3c(NC(=O)CSc3ccc(Cl)cc3)c2c1,-53.6% (active),-78.3% (active),-99.2% (active),-86.4% (active),-90.6% (active),-81.8% (active),-98% (active),-80% (active),-80.3% (active),-96.8% (active),-88.5% (active),-62.4% (active),-75.3% (active),-96.1% (active),-94.6% (active),-90.8% (active),-99% (active),,1.21% (active),-52% (active)
